# Shown are actives, neighbours in structure and some others; about 5.6% of the full set was active somewhere.
# PfGluPho inh: PfG6PD (Plasmodium falciparum) enzyme inhibition; PfGluPho enzyme, NADPH resazurin-diaphorase fluorescence; inhibition, % at 20 µM; 350,000 compounds, 0.78% hits; AID 504690;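 active means inhibition reaching at least a set limit at 20 µM in the primary screen, cut at about 59% in these data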;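 further: 0% = DMSO wells with substrate and 100% = DMSO wells lacking glucose-6-phosphate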
# PfM18AAP inh-1: blocks P. falciparum M18 aspartyl aminopeptidase; recombinant PfM18AAP, H-Glu-NHMec fluorogenic cleavage; inhibition, % at 7.35 µM; 290,000 compounds, 1.2% hits; AID 1822;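 active means inhibition above the campaign mean inhibition over all tested compounds plus 3 SD, cut at about 28% in these data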;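 further: 0% = plate median of test compound wells and 100% = 2 mM ZnCl2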
# ALR inh: inhibitors of human sulfhydryl oxidase ALR. AID 485317. P55789. purified ALR, DTT oxidation, H2O2 HRP-luminol luminescence. inhibition, % (concentration not given with the values). 290,000 compounds, 3.8% hits;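 active means mean replicate inhibition above about 79%, with every replicate also reaching it, limit read from the data; inconclusive means only one of the two criteria met; inactive means mean below limit and not every replicate reaching it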
# PHOSPHO1 inh: PHOSPHO1 (human) inhibition; recombinant PHOSPHO1, absorbance phosphatase assay; inhibition, % at 13.3 µM; 290,000 compounds, 1.1% hits; in the data active means inhibition above about 60%
# Target sequence (Q8TCT1 whole entry, looked up): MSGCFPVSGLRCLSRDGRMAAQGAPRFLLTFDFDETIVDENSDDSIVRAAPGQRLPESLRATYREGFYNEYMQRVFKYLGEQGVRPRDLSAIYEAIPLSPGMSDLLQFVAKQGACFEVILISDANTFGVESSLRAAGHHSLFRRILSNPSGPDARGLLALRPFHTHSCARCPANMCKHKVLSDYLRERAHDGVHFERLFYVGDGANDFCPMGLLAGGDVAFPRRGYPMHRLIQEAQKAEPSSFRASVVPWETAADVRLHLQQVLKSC
# Cardio protect: protects H9c2 cardiomyocytes from peroxide injury; H2O2 injury protection, ATPLite, 2 h; protection from H2O2 cell death, % at 20 µM; 360,000 compounds, 0.63% hits; AID 588492;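 active means compounds giving at least 50% protection of heart cells from peroxide-induced death in the single-dose screen, raw or plate-pattern-corrected value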;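 further: 0% = DMSO wells with peroxide and 100% = DMSO wells without peroxide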
# PfM18AAP inh-2: confirmation of Plasmodium falciparum M18 aspartyl aminopeptidase inhibitors; shares compounds with PfM18AAP inh-1; recombinant PfM18AAP, H-Glu-NHMec fluorogenic cleavage; inhibition, % at 7.35 µM; 2,400 compounds, 28% hits; AID 2170;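 active means mean inhibition over replicate wells above the hit cutoff set for the earlier primary screen, cut at about 29% in these data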;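 further: 0% = median of test compound wells and 100% = 2 mM ZnCl2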
# CTSL1 counter: Cathepsin L (human) inhibition, confirmation; shares compounds with PfM18AAP inh-1; inhibition, % at 5.96 µM; AID 2178; purified cathepsin L1, Z-Leu-Arg-MCA fluorescence; 2,400 tested, under 10 active;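 active means average inhibition across replicates above the hit cutoff set in the earlier primary screen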;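 further: 0% = median of test compound wells and 100% = Z-Phe-Ala-diazomethylketone 1 µM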
# Target sequence (P07711 whole entry, looked up): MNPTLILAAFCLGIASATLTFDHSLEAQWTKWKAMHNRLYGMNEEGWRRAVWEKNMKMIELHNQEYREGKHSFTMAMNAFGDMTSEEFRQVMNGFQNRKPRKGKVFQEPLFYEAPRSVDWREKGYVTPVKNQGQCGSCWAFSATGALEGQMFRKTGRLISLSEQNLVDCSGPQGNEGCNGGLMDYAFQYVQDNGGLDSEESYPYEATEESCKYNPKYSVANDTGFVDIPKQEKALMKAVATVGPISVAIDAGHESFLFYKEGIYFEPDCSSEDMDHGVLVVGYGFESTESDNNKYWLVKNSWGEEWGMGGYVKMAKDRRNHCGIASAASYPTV
# Active calls of the source: *; ? = inconclusive; · = no result given.
SMILES,PfGluPho inh,PfM18AAP inh-1,ALR inh,PHOSPHO1 inh,Cardio protect,PfM18AAP inh-2,CTSL1 counter
CCCCn1c(-c2sccc2C)n[nH]c1=S,26.4,32.0*,-5.1,-94.7,-1.2,0.9,4.9
Cc1nc2c(C)cccc2c(SC(=N)N)c1CC=C(Cl)Cl,-17.7,-4.0,8.3,30.5,1.5,·,·
Cc1ccc(S(=O)(=O)N2CCCCC2)cc1NC(=O)CSc1nnc(C2CC2)n1C,9.3,·,-8.2,·,5.6,·,·
COc1ccc(-n2c(O)c(/C=C3\C=Nc4ccccc43)c(=O)[nH]c2=O)cc1,-0.9,31.7*,·,44.7,16.4,0.1,-2.2
Cc1cccc(Nc2nc3c(s2)CCCC3)c1,28.7,32.2*,96.2*,-18.2,-11.6,-8.9,-0.9
COc1cccc(C(C(=O)NC(C)(C)C)N(Cc2ccc(F)cc2)C(=O)CCC(=O)Nc2cc(C)on2)c1OC (stereo not given),14.2,-1.6,·,23.9,13.6,·,·
Clc1ccc(C2=Nn3c(nnc3-c3cc(-c4ccccc4)n[nH]3)SC2)cc1,18.0,-2.4,-7.1,31.2,-24.2,·,·
COCCN(C(=O)c1cc(S(=O)(=O)N2CCCCC2)ccc1Cl)c1c(N)n(CC(C)C)c(=O)[nH]c1=O,-13.8,·,·,·,-2.6,·,·
CN(C)c1cccc(NC(=O)Cc2ccc(F)cc2)c1,8.8,39.2*,31.6,25.8,4.8,-10.1,0.7
Cc1cc(C(C)(C)C)cc(C)c1CCNC(=O)c1ccc[n+]([O-])c1,-6.4,0.2,-0.6,47.8,1.8,·,·
COC(=O)c1cc([N+](=O)[O-])c(-n2cncn2)c([N+](=O)[O-])c1,4.4,83.1*,·,1.2,-18.8,43.7*,-4.5
O=C(COC(=O)CCC(=O)c1cccs1)NCCc1ccccc1,16.9,·,-1.5,·,10.6,·,·
COc1cccc(OCC(=O)NNC(=O)c2ccc3ccccc3c2O)c1,-45.6,37.1*,·,·,12.3,-16.7,-4.6
C/C(=N\N1C(=O)CSC1=S)c1ccc(Br)cc1,9.3,50.2*,-29.5,-113.9,4.4,10.2,5.1
O=C(NNC(=O)c1ccc2ccccc2c1O)NC1CCCCC1,-56.6,48.8*,73.3,17.6,0.7,7.0,-1.2
O=C(Nc1ccc(Br)cc1Cl)Nn1cnnc1,2.1,74.9*,·,-10.4,3.4,78.1*,-0.2
NC(=O)c1ccccc1NC(=O)Nc1cccc2ccccc12,11.2,3.4,-73.9,-25.8,2.5,·,·
Cc1ccc(/C=C/C(=O)Nc2nn[nH]n2)o1,39.6,51.3*,28.0,-6.7,0.7,14.3,5.7
O=C(NNC(=O)c1ccc2ccccc2c1O)Nc1ccc(F)cc1,-25.7,33.6*,1.1,19.0,4.7,-3.1,2.9
CCc1nnc(NC(=O)CSc2nnc(CNC(=O)c3cc(OC)c(OC)c(OC)c3)o2)s1,-24.6,40.8*,-1.1,6.4,9.8,-46.0,-0.6
Cc1cc(NN)nc(NS(=O)(=O)c2ccccc2Cl)n1,1.4,39.3*,36.2,34.5,1.9,-1.7,1.6
O=C(NCc1cccnc1)Nc1cccc(NC(=O)NCc2cccnc2)c1,25.3,1.9,-19.1,18.0,3.1,·,·
CC(=O)c1cn(-c2ccc(Cl)cc2)c(=O)[nH]c1=O,9.1,2.5,-10.0,15.6,2.1,·,·
Oc1ccc(/C=N/Nc2cc(N3CCCC3)nc(N3CCCC3)n2)cc1O,16.1,40.4*,90.1*,-12.0,33.4,26.5,3.6
Cc1ccn2cc(-c3ccc(O)c(O)c3)nc2c1,25.5,71.5*,99.0*,28.0,-4.9,51.3*,-7.7
SMILES,PfGluPho inh,PfM18AAP inh-1,ALR inh,PHOSPHO1 inh,Cardio protect,PfM18AAP inh-2,CTSL1 counter
COCCNC(=O)C1(C)CCCN(Cc2cc(-c3ccccc3)nn2C)C1 (stereo not given),·,·,·,·,1.1,·,·
c1cc(C(c2nnnn2C2CCCC2)N2CCOCC2)ccn1 (stereo not given),-4.8,-12.7,-24.7,0.2,-0.2,·,·
Cc1ccc(Nc2nc(/N=C/NO)n[nH]2)cc1C,13.5,33.4*,60.8,64.7*,1.8,-4.0,-1.7
Clc1nc2c(ccc3ccccc32)[nH]1,11.5,-0.3,·,19.7,-7.3,·,·
O=C(Nn1cnnc1)c1cc([N+](=O)[O-])cc([N+](=O)[O-])c1,-6.4,45.5*,-80.6,-2.4,4.2,49.3*,-2.9
CCSc1nnc(NC(=O)CSc2nnc(CNC(=O)c3ccc(OC)cc3)o2)s1,-37.0,4.8,·,5.6,1.3,·,·
COc1ccc(NC(=S)NNc2ccc([N+](=O)[O-])cc2S(=O)(=O)Nc2ccc(C)cc2C)cc1,31.1,39.4*,-1.9,27.1,-26.5,31.9*,2.5
Cc1ccc(/C=C2\C(=O)ON=C2c2ccccc2)o1,8.9,3.2,16.4,3.5,-5.7,·,·
CS(=O)(=O)N(Cc1ccccc1)c1ccc(C(=O)N2CCN(c3cccc(Cl)c3)CC2)cc1,13.6,3.4,-7.5,-15.3,13.0,·,·
CCOC(=O)c1ccc(NC(=O)c2sc3nc(N4CCOCC4)c4c(c3c2N)CCCC4)cc1,38.7,41.6*,-3.5,32.9,-1.6,-17.1,-2.3
CCOC(=O)c1cc(C(=O)Nc2sc3c(c2C#N)CCCC3)nn1C,26.9,37.4*,5.3,-9.1,-7.6,-38.7,-3.8
Cc1ccc(C(=O)NCCNS(=O)(=O)c2ccccc2[N+](=O)[O-])cc1,11.7,-3.8,-15.0,19.3,-2.0,·,·
Cc1cc(NC(=O)CSCC(=O)N(c2ccc(F)cc2)C(C(=O)NC2CCCCC2)c2ccc(O)c(O)c2)no1 (stereo not given),-17.0,68.0*,-3.2,15.8,8.1,52.1*,1.0
CCN(CCCNC(=O)C1CCN(S(=O)(=O)c2cnc[nH]2)CC1)c1cccc(C)c1,6.2,51.1*,98.8*,20.7,7.9,-33.5,-0.6
O=P(O)(Cc1ccccc1)c1ccccc1,12.6,·,·,·,-2.9,·,·
COc1cc(/C=N/NC(=O)CC#N)cc(Br)c1O,23.8,56.8*,11.7,11.9,-2.0,-15.5,-0.4
O=C(Nc1ccccc1)Nn1cnnc1,9.5,56.4*,-12.6,2.5,-1.2,40.0*,-3.2
O=C(Cc1ccc([N+](=O)[O-])cc1)c1c(O)cc(O)cc1O,-2.4,44.1*,52.5,11.6,-6.0,21.0,-9.3
CCOC(=O)c1sc(N)c(C(=O)OC)c1C,2.3,-4.7,-0.1,26.2,0.8,·,·
Cc1ccc(S(=O)(=O)N2CCN(CC(=O)N/N=C/c3ccc(C)o3)CC2)cc1,4.3,0.5,0.6,-22.8,1.4,·,·
